Measured values taken from PubChem BioAssay (Tox21).
Inconclusive results are not listed. A call without a number means that no potency is given here. Values without a mark were called inactive. Calls of active or inactive are those of the source. Calls follow the shape of the dose curve; as a rule, active = well fitted cell-killing curve with a large enough effect in the repeat runs; inconclusive = weak or mixed curves, or effect the other way; inactive = flat fitted curve, though single readings scatter.

Experiment: qHTS RealTime-Glo MT Cell Viability Assay in HepG2 cells - 0 hour (AID 1224889); also: nearly all actives have a fitted effect of over 50% in size
Conditions: RealTime-Glo luminescence; series mostly up to 76.8 µM
From the text: U.S. Tox21 Program National Center for Advancing Translational Sciences [NCATS] NIH Chemical Genomics Center [NCGC] U.S. Environmental Protection Agency [EPA] National Institutes of Environmental Health Sciences [NIEHS] National Toxicology Program [NTP] U.S. Food and Drug Administration [FDA] Tox21 Assay Overview: Measure of cell viability is critical in the cell-base assay. Analysis of cell viability is necessary for the characterization of cell responses to cytotoxic drugs and environmental stress. A RealTime-Glo MT Cell Viability Assay to monitor cell viability in real time of continues cell culture during 40 hours of compound treatment was used to screen Tox21 10K library compounds in HepG2 cells. The RealTime-Glo MT Cell Viability Assay is a nonlytic, homogeneous, bioluminescent method to measure cell viability in real time using a simple, plate-based method. The assay involves adding NanoLuc luciferase and a cell-permeant prosubstrate to cells in culture. Viable cells reduce the proprietary prosubstrate to generate a substrate for NanoLuc luciferase. This substrate diffuses from cells into the surrounding culture medium, where it is rapidly used by the NanoLuc Enzyme to produce a luminescent signal. The signal correlates with the number of viable cells, making the assay well suited for cytotoxicity studies.
Tox21 Assay Protocol Summary: The mixture of HepG2 cell suspension and reagents were dispensed at 600cells/6 ul/well in 1536-well tissue culture treated black solid bottom plates using a Multidrop dispenser. After the assay plates were incubated at a 37 C/5% CO2 incubator for 5 hours, 23 nL of compounds dissolved in DMSO, positive and negative controls was transferred to the assay plate by a pintool work station. The plates were incubated at 37 C for 40 hours. The luminescence intensity were measured at 0h, 8h, 16h, 24h, 32h and 40h time points using ViewLux plate reader during compound treatment.

SMILES	Potency	activity change, negative = cytotoxicity
Cl[Si](Cl)(c1ccccc1)c1ccccc1	inactive	–
OC[C@H]1O[C@H](O[C@H]2O[C@H](CO)[C@@H](O)[C@H](O)[C@H]2O)[C@H](O)[C@@H](O)[C@@H]1O	inactive	–
CC(C)=CCC1=C(O)c2ccccc2C(=O)C1=O	inactive	–
CC(CCc1ccccc1)NCC(O)c1ccc(O)c(C(N)=O)c1 (stereo not given)	inactive	–
CN1CCN2c3ccccc3Cc3ccccc3C2C1 (stereo not given)	inactive	–
S=C([S-])NCCNC(=S)[S-].S=C([S-])NCCNC(=S)[S-].[Mn+2].[Zn+2]	inactive	–
CC(C)=CCNc1ncnc2c1ncn2[C@@H]1O[C@H](CO)[C@@H](O)[C@H]1O	inactive	–
O=C1C(c2[nH]c3ccc(S(=O)(=O)O)cc3c2O)=Nc2ccc(S(=O)(=O)O)cc21	inactive	–
COc1cccc(OC)c1C(=O)O	inactive	–
O=C1c2ccccc2C(=O)N1SC1CCCCC1	inactive	–
CCC(CC)C(C)CCOC(C)=O (stereo not given)	inactive	–
CN(C)Cc1ccccc1O	inactive	–
Cc1ccc(O)c(N)c1	inactive	–
Clc1ccnc(Cl)n1	inactive	–
CC(C)CCOC(=O)/C=C/c1ccccc1	inactive	–
CCc1cccc(CC)c1NC(=O)CN(CC(=O)O)CC(=O)O	inactive	–
Cc1nc2n(c(=O)c1CCN1CCC(c3noc4cc(F)ccc34)CC1)CCCC2	inactive	–
Cc1c2ccccc2c(C)c2c1ccc1ccccc12	inactive	–
O=C1NC(=O)[C@@H]2CC=CC[C@H]12	inactive	–
Cc1ccc(C)cc1	inactive	–

SMILES	Potency	activity change, negative = cytotoxicity
Nc1ccc(NCCO)c([N+](=O)[O-])c1	inactive	–
CCCCCCCCCCCCOC(=O)c1ccc(O)cc1	inactive	–
CCCCCCOC(=O)C(C)CC (stereo not given)	inactive	–
CCCCOC(=O)CC	inactive	–
CCCC1CCC(=O)CC1	inactive	–
C=CC(C)(CCC=C(C)C)OC=O (stereo not given)	inactive	–
CCCCCCC1CCCC(=O)O1 (stereo not given)	inactive	–
C=C(CC)C(=O)c1ccc(OCC(=O)O)c(Cl)c1Cl	inactive	–
O=[N+]([O-])c1ccc(O)cc1C(F)(F)F	inactive	–
O=C(O)c1cc(N=Nc2ccc([N+](=O)[O-])cc2)ccc1O	inactive	–
NC(=S)NC(N)=S	inactive	–
Cc1c(C)c2c(c(C)c1OC(=O)c1cccnc1)CC[C@@](C)(CCC[C@H](C)CCC[C@H](C)CCCC(C)C)O2	inactive	–
O=c1[nH]c(=O)n([C@H]2C[C@H](O)[C@@H](CO)O2)cc1F	inactive	–
Oc1ccccc1O	inactive	–
Sc1nc2ccccc2s1	inactive	–
O=C(O)O	–	-3.52% [at 6.97 µM]
CCN(CCN)c1cccc(C)c1	inactive	–
CCC(C)[O-].CCC(C)[O-].CCOC(=O)/C=C(/C)[O-].[Al+3]	inactive	–
O=C(O)c1cc(-c2ccc(F)cc2F)ccc1O	inactive	–
CC1=CCC(=C(C)C)CC1	inactive	–
